Here are results for 40 molecules from PubChem BioAssay.

One may read the inhibition as the change of the read-out against control, counted positive when it falls.

A number with no mark means an inactive call. The rule behind the calls is not given here.

Sequence of Botulinum neurotoxin type A (Clostridium botulinum) (P0DPI0 whole entry, looked up): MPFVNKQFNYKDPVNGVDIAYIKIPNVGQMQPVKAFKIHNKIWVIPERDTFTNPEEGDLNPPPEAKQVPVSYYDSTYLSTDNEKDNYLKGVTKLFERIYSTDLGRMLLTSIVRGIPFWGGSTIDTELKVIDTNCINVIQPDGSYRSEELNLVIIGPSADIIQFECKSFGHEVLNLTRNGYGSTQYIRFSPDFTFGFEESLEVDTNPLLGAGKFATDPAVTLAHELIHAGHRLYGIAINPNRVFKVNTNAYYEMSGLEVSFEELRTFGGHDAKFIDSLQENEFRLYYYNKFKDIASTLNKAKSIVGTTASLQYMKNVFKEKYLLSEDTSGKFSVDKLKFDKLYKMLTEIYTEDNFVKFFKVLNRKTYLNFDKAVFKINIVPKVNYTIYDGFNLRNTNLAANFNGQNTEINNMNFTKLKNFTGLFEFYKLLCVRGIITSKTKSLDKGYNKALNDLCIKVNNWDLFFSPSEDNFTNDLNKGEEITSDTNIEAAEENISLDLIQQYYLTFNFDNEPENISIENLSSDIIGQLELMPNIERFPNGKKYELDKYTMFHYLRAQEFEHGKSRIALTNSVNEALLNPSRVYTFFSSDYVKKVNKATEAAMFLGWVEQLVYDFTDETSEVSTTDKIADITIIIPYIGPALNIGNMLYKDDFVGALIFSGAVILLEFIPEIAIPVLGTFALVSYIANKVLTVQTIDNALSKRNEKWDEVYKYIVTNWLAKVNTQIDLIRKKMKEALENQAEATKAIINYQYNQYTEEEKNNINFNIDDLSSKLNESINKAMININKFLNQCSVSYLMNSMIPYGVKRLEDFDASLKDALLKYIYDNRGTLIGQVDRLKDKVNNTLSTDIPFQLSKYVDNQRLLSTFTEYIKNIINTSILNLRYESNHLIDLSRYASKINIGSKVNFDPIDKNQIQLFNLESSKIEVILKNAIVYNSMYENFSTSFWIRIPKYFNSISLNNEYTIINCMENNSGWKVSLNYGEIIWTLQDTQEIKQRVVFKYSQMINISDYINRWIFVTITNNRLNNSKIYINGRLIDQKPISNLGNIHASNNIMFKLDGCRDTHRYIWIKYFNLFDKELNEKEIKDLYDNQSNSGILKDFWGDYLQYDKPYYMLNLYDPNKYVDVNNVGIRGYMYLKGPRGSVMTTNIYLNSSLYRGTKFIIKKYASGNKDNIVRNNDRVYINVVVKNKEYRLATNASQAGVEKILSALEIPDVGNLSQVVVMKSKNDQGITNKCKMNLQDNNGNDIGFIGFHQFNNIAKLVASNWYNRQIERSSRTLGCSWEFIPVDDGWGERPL

The test system of the first experiment is Botulinum neurotoxin type F light chain protease (Clostridium botulinum). The experiment can be described thus: Clostridium botulinum type F light chain protease inhibitors, microsphere substrate cleavage, validation (AID 588459). To be noted: multiplex microsphere protease substrate cleavage assay, flow cytometry; at 10 µM; stronger effect = higher value. In general terms: A flow cytometer gives signals particle by particle.
In the case of `COc1cc(C2C(C(C)=O)=C(O)C(=O)N2c2ccc(C)cc2)ccc1O` (stereo not given), the inhibition is -1.4%.
On the same count and under the same terms, as for `Cc1nc2ccccc2n1CC(=O)NC1CCCC1`, the figure is -0.9%.
Still for that read-out and setting: the figure for `CCOC(=O)c1oc2cc(OCC(N)=O)ccc2c(=O)c1-c1ccc(OC)c(OC)c1` is -3.1%; for `COC(=O)c1ccccc1OCCOCCOc1cccc2ccc(C)nc12` it is 0.3%; for `Cc1ccc2c(c1)c1c3n2CCCNC3CCC1` (stereo not given) it is 9.2%.
In the case of `COc1ccc2c(CC(=O)NCC3CCC(C(=O)O)CC3)cc(=O)oc2c1` (stereo not given), the inhibition is 1%.
Same read-out and setting: as for `Cc1ccc(SCC(=O)Nc2nccs2)cc1`, the figure is -4.8%; as for `Cc1ccc2c(c1)c1c3n2CCCN(Cc2ccccc2)C3CCC1` (stereo not given), -0.2%.
Consider `CC(C)Oc1ccc2c(=O)c(-c3ccccc3)coc2c1`, for which the inhibition is 4.4%.
In the case of `CO[C@@]1(NC(=O)Cc2cccs2)C(=O)N2C(C(=O)O)=C(COC(N)=O)CS[C@@H]21`, the inhibition was -1.9%.
On the same count and under the same terms, the figure for `C[N+](C)(C)CCCCCCCCCC[N+](C)(C)C` is -0.3%; for `COc1cccc(OC2OC3COC(C)(C)OC3C(O)C2NC(C)=O)c1` (stereo not given) it is -0.8%; for `N/C(=N/OS(=O)(=O)c1ccc([N+](=O)[O-])cc1)c1ccncc1` it is 2.2%.
Still for that read-out and setting: the figure for `COc1c2c(nc3occc13)C(CC=C(C)C)(OC)C(O)CC2` (stereo not given) is 0.8%; for `COC1CCN(C(=O)c2ccc(OC3CCN(Cc4ccccn4)CC3)cc2)CC1` it is 2.5%; for `CSCCC(NC(C)=O)C(=O)Oc1ccc2c3c(c(=O)oc2c1)CCCC3` (stereo not given) it is -3.3%.
Regarding `CCN(CC)C(=S)SSC(=S)N(CC)CC`, the inhibition is -3.2%.
Consider `CN1CCCC(OC(=O)c2ccc3c(c2)OCCO3)C1` (stereo not given), for which the inhibition is 1%.
For `CC(CCc1ccccc1)NCC(O)c1ccc(O)c(C(N)=O)c1` (stereo not given), the inhibition is -1%.
On the same count and under the same terms, as for `Cc1c(OCC(F)(F)F)ccnc1CS(=O)c1nc2ccccc2[nH]1` (stereo not given), the figure is -1%.
Regarding `C[C@]12CC[C@@H]3c4ccc(O)cc4[C@@H](O)C[C@H]3[C@@H]1CC[C@@H]2O`, the inhibition is 3.3%.
Take `COc1cc(NS(=O)(=O)c2ccc(N)cc2)nc(OC)n1`: the inhibition is 1.2%.
Regarding `CCOc1ccccc1OCCOc1ccc(F)cc1`, the inhibition was 0.7%.
With `COc1ccc(-c2coc3c(CN4CCOCC4)c(O)ccc3c2=O)cc1`, the inhibition was 2.6%.
Same read-out and setting: as for `Cc1ccc2c(c1)C1CN(C)CCC1N2S(=O)(=O)c1ccc(Oc2ccc([N+](=O)[O-])cc2)cc1` (stereo not given), the figure is 2.6%; as for `O=c1cnn([C@@H]2O[C@H](CO)[C@@H](O)[C@H]2O)c(=O)[nH]1`, -0.1%.
Still for that read-out and setting: the figure for `Cc1cn([C@H]2C=C[C@@H](CO)O2)c(=O)[nH]c1=O` is -1.8%; for `O=C(Cc1cccc2ccccc12)N1CC[C@@]2(O)CCCC[C@H]2C1` it is 2.2%; for `CC1(C)CC(NC(=O)C23CCC(C)(C(=O)C2=O)C3(C)C)CC(C)(C)N1` (stereo not given) it is 2.9%.
The same measure, in the same setting: as for `c1cnc(N2CCN(Cc3ccc4c(c3)OCO4)CC2)nc1`, the figure is -2.3%.
For the molecule `c1ccc2c(c1)CCCC2C1=NCCN1` (stereo not given), the inhibition is 0.7%.
On to `CC12CCC(C(=O)Nc3ccccc3Br)(C/C1=N\O)C2(C)C` (stereo not given), for which the inhibition was -3.6%.
On the same count and under the same terms, as for `C=CCc1cc(Cl)ccc1OCCOCCN(C)C`, the figure is -0.1%; as for `COCCn1c(/C=C/c2ccccc2)nc2ccccc21`, -1.2%.
The same measure, in the same setting: the figure for `O=C(O)C1Sc2[nH]c(=O)sc2C2c3ccc(O)cc3OC(=O)C12` (stereo not given) is -6.1%; for `COc1cc2cc(C(=O)O)n(C)c2c(OC)c1OC` it is 1.3%; for `CNS(=O)(=O)c1ccc(C)cc1` it is -3.1%.
For the molecule `COc1cc(/C=C/C(=O)O)cc(S(=O)(=O)NCCCO)c1OC`, the inhibition was 1.9%.
Still for that read-out and setting: the figure for `COc1cc2c(cc1OC)C(c1ccccc1)=NCC2` is 0.6%; for `Cc1cccc2c1CC(C)(C)N/C2=C\C(N)=O` it is 1%.

The next experiment addresses Botulinum neurotoxin type A (Clostridium botulinum) (UniProt P0DPI0). The experiment can be described thus: BoNT/A light chain protease inhibitors, biochemical, multiplex microsphere flow cytometry, validation set (AID 588460). The following applies: at 10 µM, stronger effect = higher value.
Turning to `COc1cc(C2C(C(C)=O)=C(O)C(=O)N2c2ccc(C)cc2)ccc1O` (stereo not given), the inhibition is 0.2%.
Still for that read-out and setting: the figure for `Cc1nc2ccccc2n1CC(=O)NC1CCCC1` is -0.2%; for `CCOC(=O)c1oc2cc(OCC(N)=O)ccc2c(=O)c1-c1ccc(OC)c(OC)c1` it is 1.1%; for `COC(=O)c1ccccc1OCCOCCOc1cccc2ccc(C)nc12` it is 3.8%.
Still for that read-out and setting: the figure for `Cc1ccc2c(c1)c1c3n2CCCNC3CCC1` (stereo not given) is 1.9%.
Still for that read-out and setting: the figure for `COc1ccc2c(CC(=O)NCC3CCC(C(=O)O)CC3)cc(=O)oc2c1` (stereo not given) is -0.1%; for `Cc1ccc(SCC(=O)Nc2nccs2)cc1` it is -0.5%.
With `Cc1ccc2c(c1)c1c3n2CCCN(Cc2ccccc2)C3CCC1` (stereo not given), the inhibition is -0.1%.
Same read-out and setting: the figure for `CC(C)Oc1ccc2c(=O)c(-c3ccccc3)coc2c1` is 1.4%.
Still for that read-out and setting: the figure for `CO[C@@]1(NC(=O)Cc2cccs2)C(=O)N2C(C(=O)O)=C(COC(N)=O)CS[C@@H]21` is 1.4%; for `C[N+](C)(C)CCCCCCCCCC[N+](C)(C)C` it is -0.8%.
On to `COc1cccc(OC2OC3COC(C)(C)OC3C(O)C2NC(C)=O)c1` (stereo not given), for which the inhibition is 0.2%.
The same measure, in the same setting: the figure for `N/C(=N/OS(=O)(=O)c1ccc([N+](=O)[O-])cc1)c1ccncc1` is 0.3%; for `COc1c2c(nc3occc13)C(CC=C(C)C)(OC)C(O)CC2` (stereo not given) it is 0.9%; for `COC1CCN(C(=O)c2ccc(OC3CCN(Cc4ccccn4)CC3)cc2)CC1` it is 2.3%.
As for `CSCCC(NC(C)=O)C(=O)Oc1ccc2c3c(c(=O)oc2c1)CCCC3` (stereo not given), the inhibition is -1.8%.
Same read-out and setting: as for `CCN(CC)C(=S)SSC(=S)N(CC)CC`, the figure is -3.2%.
The same measure, in the same setting: the figure for `CN1CCCC(OC(=O)c2ccc3c(c2)OCCO3)C1` (stereo not given) is 0.8%; for `CC(CCc1ccccc1)NCC(O)c1ccc(O)c(C(N)=O)c1` (stereo not given) it is -1.4%.
`Cc1c(OCC(F)(F)F)ccnc1CS(=O)c1nc2ccccc2[nH]1` (stereo not given): the inhibition is -0.5%.
On the same count and under the same terms, the figure for `C[C@]12CC[C@@H]3c4ccc(O)cc4[C@@H](O)C[C@H]3[C@@H]1CC[C@@H]2O` is -0.4%.
The same measure, in the same setting: the figure for `COc1cc(NS(=O)(=O)c2ccc(N)cc2)nc(OC)n1` is 1.1%.
The same measure, in the same setting: as for `CCOc1ccccc1OCCOc1ccc(F)cc1`, the figure is -1.2%; as for `COc1ccc(-c2coc3c(CN4CCOCC4)c(O)ccc3c2=O)cc1`, 0.6%; as for `Cc1ccc2c(c1)C1CN(C)CCC1N2S(=O)(=O)c1ccc(Oc2ccc([N+](=O)[O-])cc2)cc1` (stereo not given), 0.4%.
As to `O=c1cnn([C@@H]2O[C@H](CO)[C@@H](O)[C@H]2O)c(=O)[nH]1`, the inhibition is 1.8%.
As to `Cc1cn([C@H]2C=C[C@@H](CO)O2)c(=O)[nH]c1=O`, the inhibition was -2.2%.
With `O=C(Cc1cccc2ccccc12)N1CC[C@@]2(O)CCCC[C@H]2C1`, the inhibition is 0.2%.
For `CC1(C)CC(NC(=O)C23CCC(C)(C(=O)C2=O)C3(C)C)CC(C)(C)N1` (stereo not given), the inhibition is -0.7%.
Still for that read-out and setting: as for `c1cnc(N2CCN(Cc3ccc4c(c3)OCO4)CC2)nc1`, the figure is -1.4%; as for `c1ccc2c(c1)CCCC2C1=NCCN1` (stereo not given), 0.9%.
Turning to `CC12CCC(C(=O)Nc3ccccc3Br)(C/C1=N\O)C2(C)C` (stereo not given), the inhibition is -0.7%.
As to `C=CCc1cc(Cl)ccc1OCCOCCN(C)C`, the inhibition is -1.3%.
Turning to `COCCn1c(/C=C/c2ccccc2)nc2ccccc21`, the inhibition was 0%.
Regarding `O=C(O)C1Sc2[nH]c(=O)sc2C2c3ccc(O)cc3OC(=O)C12` (stereo not given), the inhibition was -1%.
Regarding `COc1cc2cc(C(=O)O)n(C)c2c(OC)c1OC`, the inhibition was -0.4%.
Consider `CNS(=O)(=O)c1ccc(C)cc1`, for which the inhibition was -0.5%.
On to `COc1cc(/C=C/C(=O)O)cc(S(=O)(=O)NCCCO)c1OC`, for which the inhibition is 0.7%.
Still for that read-out and setting: the figure for `COc1cc2c(cc1OC)C(c1ccccc1)=NCC2` is 0.8%; for `Cc1cccc2c1CC(C)(C)N/C2=C\C(N)=O` it is 1%.
